Test results as given in PubChem BioAssay (NCATS).
Results filed as inconclusive are left out. A number with no mark means an inactive call. The source made the active and inactive calls. Calls come from the whole dose curve. Where a SMILES comes first, the peptide text is derived from it. [ ]: non-standard residue; d: D form. pGlu = O=C1CC[C@@H](C(=O)O)N1

Experiment: A High-Content qHTS Against Drug Library for the Identification of Small Molecules that Inhibit DYT1 Early Onset Primary Dystonia-Associated Cell Pathology (AID 1645839)
Details: HEK293 Flp-In EGFP-delE TorsinA, punctate imaging, 48 h; series mostly up to 46.1 µM; % pathology change, negative = correction: at the top concentration
From the text: Nicole Calakos M.D., Ph.D.
Duke University School of Medicine, Durham, NC
In DYT1 dystonia due to delGAG in the TOR1A gene, there is a robust and widely replicated finding of TorsinA protein mislocalization caused when the mutant protein is in excess of the wildtype protein (1-7). Stable HEK293 cell lines were created that replicate this phenomenon. Inducible expression of an EGFP-hu delE TorsinA encoding cDNA causes pronounced punctate cellular distribution. […] This phenotypic difference in EGFP-huTorsinA fusion protein distribution serves as an indicator of cell pathology. […] RNAi screen results with the assay were validated in DYT1 patient cell phenotypes, intersected with a known dystonia gene, and led to discovery of new human genetic dystonia associations.
The bioassay described herein is a high-content image screen with two readouts. The "%pathology" readout is the primary qHTS data channel, while the "cellcount" is the counterscreen qHTS channel. Desired active compounds are those that show inhibition in %pathology channel but no activity or minimal toxicity in cellcount readout.
1. Kustedjo, K., Bracey, M.H., and Cravatt, B.F. (2000). […] J. Biol. Chem. 275, 27933 - 27939.
2. Bragg, D.C., Kaufman, C.A., Kock, N., and Breakefield, X.O. (2004). Inhibition of N-linked glycosylation prevents inclusion formation by the dystonia-related mutant form of torsinA. Mol. Cell. Neurosci. 27, 417 - 426.
3. Gonzalez-Alegre, P., and Paulson, H.L. (2004). Aberrant Cellular Behavior of Mutant TorsinA Implicates Nuclear Envelope Dysfunction in DYT1 Dystonia. J. Neurosci. 24, 2593 - 2601.
4. Goodchild, R.E., and Dauer, W.T. (2004). Mislocalization to the nuclear envelope: an effect of the dystonia-causing torsinA mutation. Proc. Natl. Acad. Sci. U. S. A. 101, 847 - 852.
5. Kock, N., Allchorne, A.J., Sena-Esteves, M., Woolf, C.J., and Breakefield, X.O. (2006). RNAi blocks DYT1 mutant torsinA inclusions in neurons. Neurosci. Lett. 395, 201 - 205.
6. Hewett, J.W., Nery, F.C., Niland, B., Ge, P., Tan, P., Hadwiger, P., Tannous, B.A., Sah, D.W.Y., and Breakefield, X.O. (2008). siRNA knock-down of mutant torsinA restores processing through secretory pathway in DYT1 dystonia cells. Hum. Mol. Genet. 17, 1436 - 1445.
7. Calakos, N., Patel, V.D., Gottron, M., Wang, G., Tran-Viet, K.N., Brewington, D., Beyer, J.L., Steffens, D.C., Krishnan, R.R., and Zuchner, S. (2010). Functional evidence implicating a novel TOR1A mutation in idiopathic, late-onset focal dystonia. J. Med. Genet. 47, 646 - 650.
8. Rittiner* JE, Caffall* ZF, Hernandez-Martinez R, Sanderson SM, Pearson JL, Tsukayama KK, Liu AY, Xiao C, Tracy S, Shipman MK, Hickey P, Johnson J, Scott B, Stacy M, Saunders-Pullman R, Bressman S, Simonyan K, Sharma N, Ozelius LJ, Cirulli ET, Calakos N. Functional Genomic Analyses of Mendelian and Sporadic Disease Identify Impaired eIF2alpha Signaling as a Generalizable Mechanism for Dystonia. Neuron. 2016 Dec 21;92(6):1238-1251. doi: 10.1016/j.neuron.2016.11.012. Epub 2016 Dec 8. PMID: 27939583; PMCID: PMC5320521.
High-content, High-throughput Drug Screening Assay
The TorsinA mislocalization assay was modified from the previously published assay to accommodate compound testing in 1536 well format.1 Briefly, Flp-In T-REx 293 cells from Invitrogen in which a single copy of a cDNA is recombined into a specific genomic locus was used to create tetracycline-inducible expression of cDNA encoding either EGFP-hTOR1A (WT) or EGFP-delE hTOR1A (DYT1). WT and DYT1 cells were diluted to a concentration of 2 x 10^5 cells/mL in reduced serum media (DMEM High Glucose containing 1% tetracycline-tested FBS, 2 mM L-Glutamine, and 1% Penicillin/Streptomycin). 4 µl of WT cells and 4 µl of DTY1 cells were added to column 1 and columns 2-48, respectively, of a poly-D-lysine-coated, low base, black, clear bottom 1536 well plate (Corning, Corning, NY) using the BioRAPTR FRD Microfluidic Workstation (Beckman Coulter, Indianapolis, IN). The final cell number was 800 cells/well. […]
Potency is the fitted concentration of half-maximal effect.

Structure (SMILES)	% pathology change, negative = correction	Potency
O=C(O)c1cn(C2CC2)c2cc(Cl)c(F)cc2c1=O	0.586%	–
O=C(CCOCCOCCOCCOCCC(=O)Nc1c(I)cc(I)c(C(=O)O)c1I)Nc1c(I)cc(I)c(C(=O)O)c1I	17.5%	–
CN(C)CCN1CCN(c2cccc(Cl)c2)C1=O	-0.0259%	–
Cc1ccccc1C(=O)N1CC/C(=N\OS(=O)(=O)O)c2ccc(Cl)cc21	12.5%	–
Brc1ccccc1-c1ccccc1	-15.1% [at 91.7 µM]	–
CCNC(=O)[C@@H]1CCCN1C(=O)[C@H](CCCN=C(N)N)NC(=O)[C@H](CC(C)C)NC(=O)CNC(=O)[C@H](Cc1ccc(O)cc1)NC(=O)[C@H](CO)NC(=O)[C@H](Cc1c[nH]c2ccccc12)NC(=O)[C@H](Cc1cnc[nH]1)NC(=O)[C@@H]1CCC(=O)N1 ([pGlu]HWSYGLRP-NHEt)	10.6%	–
NC(=O)NS(=O)(=O)c1ccc(Cl)cc1	1.58%	–
C[C@H]1NCc2cc(-c3ccc4c(=O)c(C(=O)O)cn(C5CC5)c4c3OC(F)F)ccc21	10.8% [at 19.1 µM]	–
C/C(=N\O)[C@@H](C)NCC(C)(C)CN[C@H](C)/C(C)=N/O	15.7%	–
Cc1ccc(/C=N/n2c(-c3ccccc3)csc2=S)cc1	-7.21%	–
CSCC[C@H](NC(=O)[C@H](Cc1c[nH]c2ccccc12)NC(=O)CCNC(=O)OC(C)(C)C)C(=O)N[C@@H](CC(=O)O)C(=O)N[C@@H](Cc1ccccc1)C(N)=O	-13.2%	–
CCC(=O)O[C@]1(C(=O)COC)[C@@H](C)C[C@H]2[C@@H]3CCC4=CC(=O)C=C[C@]4(C)C3(F)[C@@H](O)C[C@@]21C (stereo not given in full)	0.507%	–
CCCOc1ccc2c(c1)CC[C@@H]1[C@@H]2CC[C@]2(C)C(OC)CC[C@@H]12 (stereo not given in full)	11.9%	–
N[C@@H](Cc1cc(I)c(O)c(I)c1)C(=O)O	11.1%	–
Nc1c(NC/C=C\COc2cc(CN3CCCCC3)ccn2)c(=O)c1=O	0.275% [at 19.1 µM]	–
C[C@@H]1CCC[C@H](C)N1CCCC(O)(c1ccccc1)c1ccccn1 (stereo not given in full)	7.6%	–
COc1cc2c(cc1OC)C(=O)CC2	16.1%	–
CC(=O)N(c1onc(C)c1C)S(=O)(=O)c1ccc(N)cc1	-0.844%	–
Cc1c(N)cccc1C(F)(F)F	5.37%	–
CN1CCN(N)CC1	9.02%	–

Structure (SMILES)	% pathology change, negative = correction	Potency
Cc1c(C)c2c(c(C)c1OC(=O)CCC(=O)OCCO)CC[C@@](C)(CCC[C@H](C)CCC[C@H](C)CCCC(C)C)O2	–	5.62 µM (active)
CC(=O)O[C@@H]1CC2C3CCc4cc(OC(=O)c5ccccc5)ccc4C3CCC2(C)[C@H]1OC(C)=O (stereo not given in full)	11.3%	–
O=C(O)Cn1cnnn1	1.14%	–
C#CC(C)(CC)OC(=O)c1ccccc1C(=O)O (stereo not given)	6.78%	–
COC(=O)/C=C\C(=O)OC	2.57%	–
CCOC(=O)[C@H](CCc1ccccc1)N[C@@H](C)C(=O)N(CC(=O)O)C1Cc2ccccc2C1	0.114%	–
C=CC[N+]1([C@H]2C[C@H]3[C@@H]4CC[C@H]5C[C@H](OC(C)=O)[C@@H](N6CCCCC6)C[C@]5(C)[C@H]4CC[C@]3(C)[C@H]2OC(=O)CC)CCCCC1	-3.48%	–
COC(=O)c1cc(S(N)(=O)=O)ccc1OC	4.62%	–
O=P(O)(O)OCC(O)CO (stereo not given)	19.2%	–
Cc1cc2nc3ccc(=[N+](C)C)cc-3sc2cc1N	–	7.08 µM (active)
CCOc1ncc(F)c(=O)[nH]1	3.11%	–
CNC(=O)c1cnn(-c2nc(N)c3ncn([C@@H]4O[C@H](CO)[C@@H](O)[C@H]4O)c3n2)c1	11.5%	–
CC(=O)N(CC(O)CO)c1c(I)c(C(=O)NCCO)c(I)c(C(=O)NCC(O)CO)c1I (stereo not given)	-17.3%	–
COc1cc(S(N)(=O)=O)cc(C(=O)O)c1OC	2.56%	–
COC(=O)c1ccc(NC(C)=O)cc1OC	3.31%	–
C[C@H](CN1CCCC1)C(=O)c1ccc(C(F)(F)F)cc1	-21.4%	–
O=C(O)[C@@H](O)[C@H](O)[C@H](O)[C@@H](O)C(=O)O	16.1%	–
CCCCN(CCCC)C(C(N)=O)c1ccc(OC)cc1 (stereo not given)	-5.65%	–
CCOC(=O)C(=O)CCc1ccccc1	8.12%	–
C[C@H]1C[C@H](O)c2ccsc2S1(=O)=O	13.5%	–
